Among the test systems are EPHA3; EPHA4; EPHA5; EPHA6; EPHA7; EPHA8; EPHB1; EPHB2; EPHB3; EPHB4; EPHB6; ERBB2; ERBB3; ERBB4.
Conditions in all cases: concentration: 1 μM, replicates: in singlicate; n = 1
A further experiment concerns T1, ERK1.
T1 construct: gene MAPK3

The next experiment has as its system T2, ERK2.
T2 construct: gene MAPK1

Another experiment relates to T3, ERK3.
T3 construct: gene MAPK6

The next experiment concerns T4, ERK4.
T4 construct: gene MAPK4

Another experiment relates to T5, ERK5.
T5 construct: gene MAPK7

Another experiment deals with T6, ERK8.
T6 construct: gene MAPK15
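Further: KINOMEscan kinase panel screen.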

Take `Cn1cc(-c2ccc3c(c2)CCN3C(=O)Cc2ccccc2Cl)c2c(N)ncnc21` [GSK2608885]: the “%Inh” value in the experiment on EPHA3 turned out to be 34%; in the experiment with EPHA4, 62%; in the experiment with EPHA5, 0%; with EPHA6, 58%; in the experiment on EPHA7 it was 92%; with EPHA8, 93.5%. The “%Inh” value was 43% with EPHB1; 64% with EPHB2; 0% with EPHB3; 15% in the experiment with EPHB4; 98.3% with EPHB6; 97.2% with ERBB2. For the same molecule, the “%Inh” value was 86% with ERBB3; 98.9% in the experiment on ERBB4; 0% in the experiment with ERK1; 0% with ERK2; 0% in the experiment with ERK3; 23% in the experiment on ERK4. The “%Inh” value with ERK5 is recorded as 47%; with ERK8 it was 0%.
Regarding `Cc1c(Cn2c(C)nn3c(=O)cc(N4CCOC(C)C4)nc23)cccc1C(F)(F)F` (stereo not drawn) [GSK2344444], the “%Inh” value in the experiment with EPHA3 came out at 0%; with EPHA4, 3%; with EPHA5, 0%; in the experiment on EPHA6, 0%; with EPHA7 it was 3%; with EPHA8, 0%. For the same molecule, the “%Inh” value in the experiment on EPHB1 is reported as 10%; in the experiment with EPHB2, 46%; with EPHB3, 0%; with EPHB4 it was 0%; with EPHB6, 0%; in the experiment with ERBB2, 0%. Besides, the “%Inh” value with ERBB3 is 0%; in the experiment with ERBB4, 0%; in the experiment on ERK1, 0%; in the experiment on ERK2 it was 0%; in the experiment with ERK3, 0%; with ERK4 it was 11%. The “%Inh” value in the experiment on ERK5 is recorded as 0%; in the experiment on ERK8, 26%.
For the molecule `CN1c2ccc(CNc3ccc(F)cc3)cc2-c2c(cnn2C)S1(=O)=O`, the “%Inh” value in the experiment with EPHA3, in the experiment on EPHA4, in the experiment on EPHA5, with EPHA6, in the experiment on EPHA7 and with EPHA8 was 0% in each case. Also, the “%Inh” value is on record as 0% in the experiment on EPHB1; 17% in the experiment with EPHB2; 0% in the experiment on EPHB3; 1% with EPHB4; 0% in the experiment with EPHB6; 13% in the experiment with ERBB2. For the same molecule, the “%Inh” value in the experiment on ERBB3 turned out to be 9%; in the experiment with ERBB4, 0%; in the experiment with ERK1, 0%; with ERK2, 0%; in the experiment with ERK3 it was 0%; in the experiment with ERK4, 0%. In addition, the “%Inh” value in the experiment on ERK5 and in the experiment with ERK8 was 0% throughout.
In the case of `O=C(NCCCN1CCOCC1)c1cccc(Nc2nccc(Nc3ccc(Oc4ccccc4)cc3)n2)c1` [GW663929], the “%Inh” value in the experiment with EPHA3 worked out at 25%; in the experiment with EPHA4 it was 3%; in the experiment with EPHA5 it was 0%; in the experiment on EPHA6, 3%; in the experiment on EPHA7, 0%; in the experiment with EPHA8 it was 0%. The “%Inh” value in the experiment with EPHB1 came out at 1%; in the experiment with EPHB2, 0%; in the experiment with EPHB3, 2%; in the experiment on EPHB4, 14%; in the experiment on EPHB6 it was 55%; in the experiment on ERBB2, 38%. The “%Inh” value in the experiment with ERBB3 came out at 99.3%; in the experiment with ERBB4 it was 79%; in the experiment on ERK1, 0%; in the experiment with ERK2 it was 0%; in the experiment with ERK3 it was 0%; in the experiment with ERK4 it was 34%. Besides, the “%Inh” value in the experiment with ERK5 was determined as 27%; in the experiment with ERK8, 0%.
In the case of `COc1cc2c(cc1OC[C@@H](O)CO)ncc1c3ccc(C#N)cc3[nH]c21`, the “%Inh” value with EPHA3 was 0%; in the experiment on EPHA4, 8%; with EPHA5 it was 11%; in the experiment with EPHA6, 10%; in the experiment on EPHA7 it was 0%; in the experiment with EPHA8 it was 0%. Besides, the “%Inh” value is on record as 0% with EPHB1; 0% in the experiment on EPHB2; 14% in the experiment on EPHB3; 4% in the experiment with EPHB4; 44% in the experiment on EPHB6; 22% in the experiment with ERBB2. Moreover, the “%Inh” value in the experiment on ERBB3 is listed as 2%; in the experiment with ERBB4, 0%; in the experiment with ERK1 it was 0%; in the experiment on ERK2 it was 15%; in the experiment on ERK3, 0%; in the experiment on ERK4, 7%. For the same molecule, the “%Inh” value in the experiment with ERK5 is reported as 0%; in the experiment on ERK8, 33%.
For `NCC(NC(=O)c1cc(-c2cn[nH]c2)c(-c2ccnc3[nH]ccc23)s1)c1ccccc1.O=C(O)C(F)(F)F.O=C(O)C(F)(F)F` (stereo not drawn) [GSK1325775], the “%Inh” value with EPHA3 came out at 31%; in the experiment on EPHA4 it was 0%; in the experiment with EPHA5, 0%; in the experiment with EPHA6, 0%; in the experiment with EPHA7 it was 0%; in the experiment with EPHA8, 7%. The “%Inh” value in the experiment on EPHB1 turned out to be 13%; with EPHB2 it was 0%; in the experiment with EPHB3 it was 1%; with EPHB4 it was 0%; in the experiment with EPHB6, 12%; in the experiment with ERBB2, 32%. The “%Inh” value in the experiment with ERBB3 is 0%; in the experiment with ERBB4, 10%; in the experiment with ERK1 it was 0%; with ERK2, 0%; in the experiment on ERK3 it was 20%; in the experiment on ERK4, 9%. Further, the “%Inh” value in the experiment with ERK5 is recorded as 0%; in the experiment with ERK8, 51%.
Turning to `N#Cc1c(N2CCOCC2)sc(-c2ccn[nH]2)c1-c1ccc(Cl)cc1`, the “%Inh” value with EPHA3 is 11%; in the experiment on EPHA4 it was 0%; with EPHA5, 16%; in the experiment with EPHA6 it was 27%; in the experiment on EPHA7 it was 5%; in the experiment with EPHA8, 7%. Besides, the “%Inh” value is on record as 14% in the experiment with EPHB1; 0% with EPHB2; 15% with EPHB3; 12% in the experiment on EPHB4; 38% with EPHB6; 0% with ERBB2. In addition, the “%Inh” value in the experiment with ERBB3 was found to be 22%; in the experiment on ERBB4 it was 11%; with ERK1, 0%; in the experiment with ERK2 it was 24%; in the experiment on ERK3, 0%; in the experiment on ERK4, 0%. Besides, the “%Inh” value in the experiment with ERK5 is on record as 0%; in the experiment on ERK8, 5%.
Regarding `COc1ccc(Nc2ncc(C#N)c(Nc3ccccc3C(N)=O)n2)cc1N1CCN(C)CC1.Cl` [GSK1558669], the “%Inh” value with EPHA3 was found to be 95%; in the experiment on EPHA4, 61%; with EPHA5 it was 35%; in the experiment on EPHA6 it was 86%; with EPHA7, 81%; in the experiment on EPHA8, 29%. Further, the “%Inh” value with EPHB1 is listed as 98.6%; in the experiment on EPHB2, 59%; in the experiment with EPHB3 it was 28%; in the experiment with EPHB4 it was 76%; with EPHB6 it was 98.3%; in the experiment with ERBB2, 80%. The “%Inh” value is recorded as 96.6% in the experiment with ERBB3; 88% in the experiment on ERBB4; 7% in the experiment with ERK1; 0% with ERK2; 100% in the experiment with ERK3; 100% in the experiment with ERK4. Further, the “%Inh” value with ERK5 stood at 99.9%; with ERK8, 98.9%.
Regarding `O=C(c1ccc(-c2cc(-c3c[nH]nc3-c3ccccn3)ccn2)cc1)N1CCOCC1` [GW812171], the “%Inh” value in the experiment on EPHA3 came out at 17%; with EPHA4, 33%; in the experiment with EPHA5 it was 1%; in the experiment on EPHA6, 6%; in the experiment with EPHA7, 0%; in the experiment with EPHA8 it was 0%. The “%Inh” value with EPHB1 is 13%; in the experiment with EPHB2 it was 0%; in the experiment with EPHB3 it was 16%; in the experiment with EPHB4, 0%; with EPHB6 it was 0%; with ERBB2 it was 11%. Besides, the “%Inh” value in the experiment on ERBB3 was 0%; with ERBB4 it was 0%; in the experiment on ERK1, 0%; with ERK2, 0%; in the experiment with ERK3, 0%; with ERK4, 16%. For the same molecule, the “%Inh” value in the experiment with ERK5 came to 0%; in the experiment with ERK8, 5%.

The values are drawn from article PMC5540273 (PLoS ONE, 2017).
